This note sets out measurements from the supplement of paper PMC3414501.

Where a name gives a salt, the structure may show the parent alone. A number with no mark means an inactive call.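 The calls were made as follows: active = HIS4 sensitivity z-score above 5 vs DMSO controls; inactive = score 5 or below.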

This experiment deals with S. cerevisiae NKY1551 his4x/his4B, sporulating. Kind of experiment: HIS4 meiotic recombination assay sensitivity score (z-score vs DMSO controls); higher = stronger inhibition of sporulation/recombination, active = hit call of the paper. As for the experimental part:
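NIH Clinical Collection compounds were added 1:100 from stock (about 100 µM final) to S. cerevisiae. Growth: average doubling time (AvgG) over 24 h of BY4741 (wild-type) or AD1-9 (drug-efflux-pump deficient) in rich media. HIS4: the his4x/his4B heteroallelic recombination reporter strain (SK1) was sporulated 5 h with compound at 30°C, then colony density was read on -his plates after 48 h. Sensitivity score = (compound − mean of 8 DMSO controls)/SD of DMSO controls. Hit cutoffs are >2 for growth and >5 for sporulation.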
In the case of `CN1[C@@H]2CC[C@H]1C[C@@H](OC(=O)c1c[nH]c3ccccc13)C2` [Tropisetron hydrochloride] (stock concentration (mM, diluted 1:100): 7.7), the “HIS4 meiotic recombination assay sensitivity score” value is 0.82.

`CCOc1cc(CC(=O)N[C@@H](CC(C)C)c2ccccc2N2CCCCC2)ccc1C(=O)O` [Repaglinide] (stock concentration (mM, diluted 1:100): 10): the “HIS4 meiotic recombination assay sensitivity score” value is 0.84.

Regarding `COC(=O)C1=C(C)NC(C)=C(C(=O)OC)C1c1ccccc1[N+](=O)[O-]` [Nifedipine] (stock concentration (mM, diluted 1:100): 10.7), the “HIS4 meiotic recombination assay sensitivity score” value is 1.3.

On to `COc1ccc(-c2oc3c(CC=C(C)C)c(O[C@@H]4O[C@H](CO)[C@@H](O)[C@H](O)[C@H]4O)cc(O)c3c(=O)c2O[C@@H]2O[C@@H](C)[C@H](O)[C@@H](O)[C@H]2O)cc1` [Icariin] (stock concentration (mM, diluted 1:100): 10), for which the “HIS4 meiotic recombination assay sensitivity score” value was 0.32.

As to `O=c1ncc(F)c[nH]1` [5-Fluoro-2-Pyrimidone] (stock concentration (mM, diluted 1:100): 10), the “HIS4 meiotic recombination assay sensitivity score” value is -0.02.

With `O=C(CCCN1CC=C(n2c(=O)[nH]c3ccccc32)CC1)c1ccc(F)cc1` [Droperidol] (stock concentration (mM, diluted 1:100): 10), the “HIS4 meiotic recombination assay sensitivity score” value is -0.15.

On to `CCOC(=O)c1ccc(OC(=O)CCCCCNC(=N)N)cc1` [Gabexate mesylate] (stock concentration (mM, diluted 1:100): 7.7), for which the “HIS4 meiotic recombination assay sensitivity score” value is 2.41.

For the molecule `O=c1[nH]c(=O)n(C2CCCO2)cc1F` (stereo not given) [Ftorafur] (stock concentration (mM, diluted 1:100): 10), the “HIS4 meiotic recombination assay sensitivity score” value was 0.93.

On to `CC(C)Oc1ccc2c(=O)c(-c3ccccc3)coc2c1` [Ipriflavone] (stock concentration (mM, diluted 1:100): 10), for which the “HIS4 meiotic recombination assay sensitivity score” value is -1.16.

In the case of `C[C@@H](O)[C@H]1C(=O)N2C(C(=O)O)=C(S[C@@H]3CN[C@H](C(=O)N(C)C)C3)[C@H](C)[C@H]12` [Meropenem] (stock concentration (mM, diluted 1:100): 11.4), the “HIS4 meiotic recombination assay sensitivity score” value is -1.58.

`CC(c1cc2ccccc2s1)N(O)C(N)=O` (stereo not given) [Zileuton] (stock concentration (mM, diluted 1:100): 10): the “HIS4 meiotic recombination assay sensitivity score” value is -2.31.

For the molecule `Cc1nccn1CC1CCc2c(c3ccccc3n2C)C1=O` (stereo not given) [Ondansetron hcl] (stock concentration (mM, diluted 1:100): 8.9), the “HIS4 meiotic recombination assay sensitivity score” value was -0.73.

For `COC1=C(OC)C(=O)C(CCCCCCCCCCO)=C(C)C1=O` [Idebenone] (stock concentration (mM, diluted 1:100): 10.2), the “HIS4 meiotic recombination assay sensitivity score” value is -0.57.

Regarding `COc1ccc(-c2cc(=O)c3c(OC)c(OC)c(OC)c(OC)c3o2)cc1OC` [Nobiletin] (stock concentration (mM, diluted 1:100): 10), the “HIS4 meiotic recombination assay sensitivity score” value was 1.02.

For `CC(C)(C#N)c1cc(Cn2cncn2)cc(C(C)(C)C#N)c1` [Anastrozole] (stock concentration (mM, diluted 1:100): 10), the “HIS4 meiotic recombination assay sensitivity score” value is 0.04.

For the molecule `O=C1CCc2ccc(OCCCCN3CCN(c4cccc(Cl)c4Cl)CC3)cc2N1` [Aripiprazole] (stock concentration (mM, diluted 1:100): 10), the “HIS4 meiotic recombination assay sensitivity score” value was -1.42.

Turning to `COc1ccc(C(=O)NCc2ccc(OCCN(C)C)cc2)cc1OC` [Itopride hydrochloride] (stock concentration (mM, diluted 1:100): 8.2), the “HIS4 meiotic recombination assay sensitivity score” value is -1.08.

Take `CCCc1nc2c(C)cc(-c3nc4ccccc4n3C)cc2n1Cc1ccc(-c2ccccc2C(=O)O)cc1` [Telmisartan] (stock concentration (mM, diluted 1:100): 10): the “HIS4 meiotic recombination assay sensitivity score” value is -1.16.

Consider `NC(=O)N1c2ccccc2CC(=O)c2ccccc21` [Trileptal] (stock concentration (mM, diluted 1:100): 10), for which the “HIS4 meiotic recombination assay sensitivity score” value is -2.89.

Take `O=C1c2cccc3c2[C@H](CCC3)CN1[C@@H]1CN2CCC1CC2` [Palonosetron hydrochloride] (stock concentration (mM, diluted 1:100): 10): the “HIS4 meiotic recombination assay sensitivity score” value is 5.73 (active).

As for `O=C(CCCN1CCC(O)(c2ccc(Cl)cc2)CC1)c1ccc(F)cc1` [Haloperidol] (stock concentration (mM, diluted 1:100): 10), the “HIS4 meiotic recombination assay sensitivity score” value was 7.67 (active).

On to `C=CCc1ccc(O)c(-c2ccc(O)c(CC=C)c2)c1` [Honokiol] (stock concentration (mM, diluted 1:100): 10.1), for which the “HIS4 meiotic recombination assay sensitivity score” value is -1.68.

With `Cc1cccc(C)c1NC(=O)C(C)N` (stereo not given) [Tocainide] (stock concentration (mM, diluted 1:100): 10), the “HIS4 meiotic recombination assay sensitivity score” value was 0.7.

For the molecule `Cc1ccc(O)c([C@H](CCN(C(C)C)C(C)C)c2ccccc2)c1` [Tolterodine tartrate] (stock concentration (mM, diluted 1:100): 6.9), the “HIS4 meiotic recombination assay sensitivity score” value was 4.21.

On to `CC(=O)O[C@]1(C(C)=O)CC[C@H]2[C@@H]3C=C(C)C4=CC(=O)CC[C@]4(C)[C@H]3CC[C@@]21C` [Megestrol acetate] (stock concentration (mM, diluted 1:100): 10), for which the “HIS4 meiotic recombination assay sensitivity score” value was -2.67.

For the molecule `COc1cccc2c1C(=O)c1c(O)c3c(c(O)c1C2=O)C[C@@](O)(C(=O)CO)C[C@@H]3O[C@H]1C[C@H](N)[C@H](O)[C@H](C)O1` [Doxorubicin hydrochloride] (stock concentration (mM, diluted 1:100): 9.4), the “HIS4 meiotic recombination assay sensitivity score” value was -0.73.

With `CNC(=N)NCCC[C@H](N)C(=O)O` [omega-N-Methylarginine] (stock concentration (mM, diluted 1:100): 9.3), the “HIS4 meiotic recombination assay sensitivity score” value was -0.29.

Take `Nc1ncnc2c1ncn2[C@@H]1O[C@H](CO)C[C@@H]1O` [3-Deoxydenosine] (stock concentration (mM, diluted 1:100): 10): the “HIS4 meiotic recombination assay sensitivity score” value is 7.05 (active).

Turning to `Cc1ncc([N+](=O)[O-])n1CC(C)O` (stereo not given) [Secnidazole] (stock concentration (mM, diluted 1:100): 10), the “HIS4 meiotic recombination assay sensitivity score” value was 0.68.

For `Nc1[nH]c(=O)ncc1F` [5-Fluorocytosine] (stock concentration (mM, diluted 1:100): 10.5), the “HIS4 meiotic recombination assay sensitivity score” value was -1.29.

`CCCc1nc(C)c2c(=O)nc(-c3cc(S(=O)(=O)N4CCN(CC)CC4)ccc3OCC)[nH]n12` [Vardenafil citrate] (stock concentration (mM, diluted 1:100): 7.2): the “HIS4 meiotic recombination assay sensitivity score” value is -0.18.

On to `COc1cc(C)c(Cc2cnc(N)nc2N)cc1OC` [Ormetoprim] (stock concentration (mM, diluted 1:100): 10), for which the “HIS4 meiotic recombination assay sensitivity score” value is -0.05.

Take `C[C@]12CCC(=O)C=C1CC[C@@H]1[C@@H]2C(=O)C[C@@]2(C)[C@H]1CC[C@]2(O)C(=O)CO` [Cortisone] (stock concentration (mM, diluted 1:100): 10): the “HIS4 meiotic recombination assay sensitivity score” value was -0.95.

For the molecule `CN1CCCCC1CCN1c2ccccc2Sc2ccc([S+](C)[O-])cc21` (stereo not given) [Mesoridazine] (stock concentration (mM, diluted 1:100): 10), the “HIS4 meiotic recombination assay sensitivity score” value was -1.59.

Consider `CCCN1CCCC[C@H]1C(=O)Nc1c(C)cccc1C` [Ropivacaine hydrochloride] (stock concentration (mM, diluted 1:100): 7.7), for which the “HIS4 meiotic recombination assay sensitivity score” value is 2.62.

As to `C[C@H](CCC(=O)O)[C@H]1CC[C@H]2[C@@H]3C(=O)C[C@@H]4CC(=O)CC[C@]4(C)[C@H]3CC(=O)[C@]12C` [Dehydrocholic acid] (stock concentration (mM, diluted 1:100): 10), the “HIS4 meiotic recombination assay sensitivity score” value is -0.93.

As for `CN(C/C=C/C#CC(C)(C)C)Cc1cccc2ccccc12` [Terbinafine hydrochloride] (stock concentration (mM, diluted 1:100): 8.9), the “HIS4 meiotic recombination assay sensitivity score” value is -0.72.

In the case of `C[C@@H]1C[C@H]2[C@@H]3C[C@H](F)C4=CC(=O)C(Cl)=C[C@]4(C)[C@@]3(F)[C@@H](O)C[C@]2(C)[C@@]1(O)C(=O)CO` [Halometasone monohydrate] (stock concentration (mM, diluted 1:100): 10), the “HIS4 meiotic recombination assay sensitivity score” value was -1.12.

`NC(N)=Nc1nc(CSCC/C(N)=N/S(N)(=O)=O)cs1` [Famotidine] (stock concentration (mM, diluted 1:100): 10): the “HIS4 meiotic recombination assay sensitivity score” value is -0.42.

For `CC(C)(C)NC(=O)[C@@H]1CN(Cc2cccnc2)CCN1C[C@@H](O)C[C@@H](Cc1ccccc1)C(=O)N[C@H]1c2ccccc2C[C@H]1O` [Indinavir sulphate] (stock concentration (mM, diluted 1:100): 8.6), the “HIS4 meiotic recombination assay sensitivity score” value is -1.36.
